PLK1 inh: blocks human PLK1 kinase activity. AID 619. recombinant PLK1 kinase, TR-FRET peptide phosphorylation. actives 0.53% (n = 97,000). inhibition, % at 10 µM;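 active means inhibition of 50% or more in the single-concentration screen; inactive means inhibition below 50%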
LYP act: LYP (human) phosphatase activation; AID 697; recombinant LYP, DiFMUP fluorescence; 0 = plate median, 100 = signal doubled; actives 0.11% (n = 96,000); activation, % at 2 µM; Q9Y2R2;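 active means activation at 2 µM above a set limit, the mean plus 5 SD, cut at about 37% in these data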
Target sequence (Q9Y2R2 whole entry, looked up): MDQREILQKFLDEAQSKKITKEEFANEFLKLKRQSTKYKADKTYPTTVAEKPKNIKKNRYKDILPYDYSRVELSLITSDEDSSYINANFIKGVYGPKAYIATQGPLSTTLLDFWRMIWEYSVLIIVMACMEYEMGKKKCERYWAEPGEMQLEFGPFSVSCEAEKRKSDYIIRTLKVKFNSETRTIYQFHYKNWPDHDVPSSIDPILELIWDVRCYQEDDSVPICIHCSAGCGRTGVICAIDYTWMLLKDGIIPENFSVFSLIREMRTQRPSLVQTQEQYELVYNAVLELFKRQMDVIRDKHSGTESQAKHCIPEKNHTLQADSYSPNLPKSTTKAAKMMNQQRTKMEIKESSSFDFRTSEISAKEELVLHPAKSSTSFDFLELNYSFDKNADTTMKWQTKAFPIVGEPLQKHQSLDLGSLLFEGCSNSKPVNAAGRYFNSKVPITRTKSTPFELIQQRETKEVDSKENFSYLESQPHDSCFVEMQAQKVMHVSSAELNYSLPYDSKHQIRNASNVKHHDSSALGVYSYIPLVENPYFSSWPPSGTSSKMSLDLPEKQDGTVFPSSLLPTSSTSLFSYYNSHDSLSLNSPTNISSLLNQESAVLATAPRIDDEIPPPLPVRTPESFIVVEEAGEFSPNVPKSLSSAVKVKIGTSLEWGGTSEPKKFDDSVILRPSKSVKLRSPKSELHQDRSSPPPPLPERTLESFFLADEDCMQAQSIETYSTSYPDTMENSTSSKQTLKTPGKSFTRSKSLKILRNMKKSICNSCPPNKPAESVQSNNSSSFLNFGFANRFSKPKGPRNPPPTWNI
Plk1 PBD FP: blocks phosphopeptide binding to human Plk1 polo box domain; actives 0.13% (n = 97,000); Plk1 PBD phosphopeptide binding, fluorescence polarization; P53350; inhibition, %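 (tested at about 20 µM)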; in the data active means inhibition above about 34%, passing the limit was not always enough
PTPN22 inh 2: blocks human PTPN22 phosphatase activity | Q9Y2R2 | recombinant LYP catalytic domain, DiFMUP fluorescence | inhibition, % at 2 µM | actives 0.21% (n = 96,000) | AID 640;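 active means inhibition at 2 µM at or above a set limit, the screen mean plus 3 SD, cut at about 24% in these data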
EphB4 ephrin blk: antagonists of human EphB4-ephrin-B2 interaction | EphB4 LBD / TNYL-RAW-Alexa532 peptide, fluorescence polarization | inhibition, % at 7 µM | actives 0.15% (n = 97,000);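 active means inhibition above the screen-wide mean inhibition plus 3 SD, cut at about 15% in these data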
PLK1 confirm: confirmation of human PLK1 kinase inhibitors | shares compounds with PLK1 inh | recombinant PLK1 kinase, TR-FRET peptide phosphorylation | inhibition, % at 10 µM | actives 20% (n = 210);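 active means inhibition at or above 50% in each of two repeat confirmation tests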
TR-FRET interf: counter-screen for Plk1 inhibitors: compound assay interference; inhibition (interference), % at 10 µM; Plk1 TR-FRET assay interference, compound added post-reaction; 210 tested, under 10 active; shares compounds with PLK1 inh;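 active means both duplicate runs show 50% or greater inhibition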
Of the large screens only hits and unclear results are named; the others gave an inactive call (follow-up assays come after a bar, where shown). In the library only some 1.2% were active in any assay of this set; here they are far more common.

CCC(C)(C)n1nnnc1C(c1cc2cc(C)cc(C)c2[nH]c1=O)N1CCN(C(=O)c2ccco2)CC1 (stereo unspecified)	none
COCCn1c(SCC(N)=O)nnc1-c1c[nH]c2ccccc12	PLK1 inh 71 (no result: LYP act, PTPN22 inh 2) | PLK1 confirm inactive | TR-FRET interf inactive
O=C(O)CSc1nnc(-c2ccncc2)n1-c1ccc(Cl)cc1	none
CC(C)n1c(SCc2ccccc2F)nc2c1c(=O)n(C)c(=O)n2C	PLK1 inh 78 (no result: LYP act, PTPN22 inh 2) | PLK1 confirm inactive | TR-FRET interf inactive
O=C(NC1CCCCC1)N1CCN(c2ncccn2)CC1	none
CC1=C(C(=O)OC(C)C)C(c2cccnc2)n2ncnc2N1 (stereo unspecified)	PLK1 inh 83 (no result: LYP act, PTPN22 inh 2) | PLK1 confirm inactive | TR-FRET interf inactive
Cc1ccccc1NC(=O)c1ccc(S(=O)(=O)N(C)C)cc1	PLK1 inh 72 (no result: LYP act, PTPN22 inh 2) | PLK1 confirm inactive | TR-FRET interf inactive
NC1(N)OC(CN2C(=O)c3ccccc3C2=O)CS1 (stereo unspecified)	PLK1 inh 116 | PLK1 confirm inactive | TR-FRET interf inactive
CCc1ccc(N(CC(=O)NC2CCCCC2)S(=O)(=O)c2c(C)noc2C)cc1	PLK1 inh 74 (no result: LYP act, PTPN22 inh 2) | PLK1 confirm inactive | TR-FRET interf inactive
COC(=O)CN1C(=O)C(O)(CC(=O)c2ccc(C)o2)c2ccccc21 (stereo unspecified)	none
COc1cccc(C(=O)n2cnnc2N)c1OC	PLK1 inh 128 | PLK1 confirm inactive | TR-FRET interf inactive
Cc1ccc(Cl)cc1NC1=C/C(=N\S(=O)(=O)c2cccs2)c2ccccc2C1=O	none
O=C(c1ccc(F)cc1)N1CCCCC(Sc2nnnn2-c2ccccc2)C1=O (stereo unspecified)	none
CN(CCNC(=O)c1cn(C)c2ccc(S(=O)(=O)N(C)C)cc2c1=O)CCc1ccccc1	PLK1 inh 75 (no result: LYP act, PTPN22 inh 2) | PLK1 confirm inactive | TR-FRET interf inactive
CCOc1c(Br)ccc2c1sc1nc[nH]c(=O)c12	PLK1 inh 76 | PLK1 confirm 68 | TR-FRET interf inactive
Nc1ncnc(Nc2cccc(C(F)(F)F)c2)n1	PLK1 inh 77 | PLK1 confirm 74 | TR-FRET interf inactive
Cc1ccc(S(=O)(=O)c2c(C)cc(C)nc2Cl)cc1	none
O=C(CN(Cc1ccccc1)S(=O)(=O)c1ccc(Br)cc1)NCc1ccco1	PLK1 inh 85 | PLK1 confirm inactive | TR-FRET interf inactive
CN=c1scc(C)n1/N=C/c1ccc(O)c(O)c1O	PLK1 inh 82 | PLK1 confirm 85 | TR-FRET interf 70
OCCN1CCN(c2nc(-c3ccccc3)c3cc(Cl)ccc3n2)CC1	none
Cc1cc(C(C#N)c2cccc(Cl)c2)n2ncnc2n1 (stereo unspecified)	PLK1 inh 71 | PLK1 confirm 63 | TR-FRET interf inactive
NC(=O)CSc1nnc(-c2ccncc2)n1-c1ccc(Cl)cc1	PLK1 inh 73 (no result: LYP act, PTPN22 inh 2) | PLK1 confirm inactive | TR-FRET interf inactive
Cn1c(NC(=O)c2cccc(C(F)(F)F)c2)cc(=O)n(C)c1=O	none
Cc1cc(C(=O)Nc2nc3c(s2)CCCC3)no1	none
Cc1cccc(NC(=O)NCCN2C(=O)C3C4C=CC(C4)C3C2=O)c1 (stereo unspecified)	PLK1 inh 73 (no result: LYP act, PTPN22 inh 2) | PLK1 confirm inactive | TR-FRET interf inactive
O=C(NCc1cc(C(F)(F)F)cc(C(F)(F)F)c1)C1CC(c2cccc([N+](=O)[O-])c2)=NO1 (stereo unspecified)	none
CCSc1nnc(NC(=O)CSc2nnc(-c3c[nH]c4ccccc34)n2C)s1	PLK1 inh 76 (no result: LYP act, PTPN22 inh 2) | PLK1 confirm inactive | TR-FRET interf inactive
CCC(=O)Nc1ccc(Cl)c(NC(=O)C(C)C)c1	none
CCOC(=O)c1oc2cccc(O)c2c1C	none
CN(C)C=Nc1ncc2c3ccccc3n(CCN(C)C)c2c1C#N	none
COC(=O)c1ccc(CSc2nnc(-c3c[nH]c4ccccc34)n2C)o1	PLK1 inh 71 (no result: LYP act, PTPN22 inh 2) | PLK1 confirm inactive | TR-FRET interf inactive
Cc1onc(-c2ccccc2)c1C(=O)NC(C)C	PLK1 inh 78 (no result: LYP act, PTPN22 inh 2) | PLK1 confirm inactive | TR-FRET interf inactive
O=C(O)c1ccc(OCC(O)Cn2cnc3ccccc32)cc1 (stereo unspecified)	none
O=c1c2c3c(sc2n2cnnc2n1-c1ccccc1)N(Cc1ccccc1)CCC3	none
Cc1ccc(N2CC(c3nc4ccccc4n3C)CC2=O)cc1C (stereo unspecified)	none
Cn1c(NC(=O)c2ccccc2C(F)(F)F)cc(=O)n(C)c1=O	PLK1 inh 76 (no result: LYP act, PTPN22 inh 2) | PLK1 confirm inactive | TR-FRET interf inactive
Cc1ccc(-c2nc(CSCC(=O)N3CCN(c4ccccn4)CC3)c(C)o2)cc1	none
COC(=O)c1ccccc1NC(=O)N1CCN(C/C=C/c2ccccc2)CC1	none
Cc1cc(C)c(S(=O)(=O)N2CCCCC2)c(C)c1N(C)S(=O)(=O)c1ccccc1	none
O=C(CCC(=O)c1ccc(Cl)cc1)OCC(=O)c1ccccc1	PLK1 inh 126 | PLK1 confirm inactive | TR-FRET interf inactive
COc1ccc(C2OC(=O)CC2C(=O)N2CCN(c3cc(Cl)ccc3C)CC2)cc1OC (stereo unspecified)	PLK1 inh 76 (no result: LYP act, PTPN22 inh 2) | PLK1 confirm inactive | TR-FRET interf inactive
CCc1ccccc1N1CC23C=CC(O2)C(C(=O)OCC(C)C)C3C1=O (stereo unspecified)	PLK1 inh 72 (no result: LYP act, PTPN22 inh 2) | PLK1 confirm inactive | TR-FRET interf inactive
CCN=c1scc(C)n1/N=C/c1ccsc1	none
Cc1ccc(-c2noc(C3CCCN(C(=O)c4c(F)cccc4F)C3)n2)cc1 (stereo unspecified)	PLK1 inh 125 | PLK1 confirm inactive | TR-FRET interf inactive
COc1ccc(Cl)cc1N1CCN(CCNC(=O)Nc2ccccc2C)CC1	none
O=C(C1CCCCC1)N(Cc1nc2sc3c(c2c(=O)[nH]1)CCCC3)Cc1cccs1	none
N#Cc1ccc(NC(=O)C2CC(c3ccc(F)cc3)=NO2)cc1 (stereo unspecified)	none
Cc1ccc(-n2ncc3c(=O)n(CC(=O)OCc4ccccc4)cnc32)cc1	none
O=C(c1oc(=O)c2ccccc2c1-c1ccccc1)N1CCC(O)CC1	PLK1 inh 78 (no result: LYP act, PTPN22 inh 2) | PLK1 confirm inactive | TR-FRET interf inactive
C=CCc1cc(C)ccc1OCCn1ccnc1	PLK1 inh 86 | PLK1 confirm inactive | TR-FRET interf inactive
CCN1CCN(CC(=O)Nc2ccc3c(c2)OCCO3)C(=O)C1=O	PLK1 inh 73 (no result: LYP act, PTPN22 inh 2) | PLK1 confirm inactive | TR-FRET interf inactive
CCOc1ccc(C2N(c3ccc(F)cc3)C(=O)C3CCCN32)cc1OC (stereo unspecified)	none
CN(C1CCCCC1)S(=O)(=O)c1ccc(S(=O)(=O)N2CCN(C(=O)c3ccccc3F)CC2)cc1	none
COc1ccccc1Nc1ncnc2nc[nH]c12	PLK1 inh 84 | PLK1 confirm 79 | TR-FRET interf inactive
